Only some compounds are listed: those with a hit (about 7.7% of all), similar ones and a draw of the others.
Tb PYK inh = blocks Trypanosoma brucei pyruvate kinase; TbPYK enzyme, Kinase-Glo Plus ATP luminescence, 45 min; Q57TT1; Potency, µM (top dose mostly 76.8 µM), usual class: inhibitors; 410,000 tested, 0.12% active; note: nearly all actives have a fitted effect of over 50% in size
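T. brucei PYK with substrate was exposed to pin-transferred compounds across a concentration series, then started with 130 uM ADP (final). After 45 min at room temperature, Kinase-Glo Plus luminescence was read, normalized and curve-fitted.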
FBPA Giardia inh = blocks Giardia fructose-bisphosphate aldolase activity; A8B2U2; purified Giardia FBPA; Potency, µM (highest dose often 59.6 µM), hits mostly inhibitors; 290,000 tested, 0.71% active; AID 2451; note: nearly all actives have a fitted effect of over 55% in size
Target sequence (A8B2U2 whole entry, looked up): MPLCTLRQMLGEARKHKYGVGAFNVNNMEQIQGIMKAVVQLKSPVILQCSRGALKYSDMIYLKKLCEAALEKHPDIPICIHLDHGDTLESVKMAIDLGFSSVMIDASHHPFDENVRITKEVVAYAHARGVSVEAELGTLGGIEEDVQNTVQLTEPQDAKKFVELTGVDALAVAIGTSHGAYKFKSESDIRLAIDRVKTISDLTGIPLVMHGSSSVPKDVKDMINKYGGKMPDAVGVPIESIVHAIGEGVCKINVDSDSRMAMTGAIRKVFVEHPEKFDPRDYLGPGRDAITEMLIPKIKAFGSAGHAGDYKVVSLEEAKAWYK
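40 nM FBPA preincubated 10 min at RT with compound (up to 57.5 uM final), then substrate plus GAPDH/TPI/NAD/arsenate coupling and diaphorase/resazurin added. Fluorescence read after 20 min at RT, 525/598 nm.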
HCMV antiviral = human cytomegalovirus inhibition; HFF cells, HCMV-luciferase reporter, 72 h; stronger effect = lower value; activity change, negative = inhibition, % at 57.5 µM; 410,000 tested, 4.5% active; in the data active = activity change below about -60%; inconclusive = no clear call, values can overlap the other calls; inactive = above about -39%
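Cell-based, HFFs, 1000 cells/well, 16 h 37C; cpds in DMSO + HCMV-luc, MOI 1 PFU/cell; 72 h 37C; OneGlo luminescence after 5 min RT; norm. to buffer vs Salinomycin 10uM.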
FMDV antiviral = foot and mouth disease virus antiviral activity | FMDV antiviral cell-based qHTS | Potency, µM (top dose mostly 57.9 µM), most hits filed as inhibitors | 410,000 tested, 1.2% active | AID 1159524; calls by dose curve; tested in HEK293T cells; note: read-out not given here; nearly all actives have a fitted effect of over 45% in size
Sm TGR inh = blocks Schistosoma mansoni thioredoxin glutathione reductase. Q962Y6. Potency, µM (top dose mostly 114 µM), hits mostly inhibitors. 360,000 tested, 3% active. purified TGR, DTNB reduction, TNB absorbance 405 nm. AID 485364; note: nearly all actives have a fitted effect of over 60% in size
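First, TGR (20 nM dispensed) and NADPH were mixed with compound. Second, a 15 min room-temperature incubation followed. Third, further NADPH and then DTNB were added to start the reaction. Finally, TNB absorbance was monitored kinetically.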
RE007 growth inh = less growth of the S. pombe RE007 Vpr strain. Potency, µM (top dose mostly 92.2 µM), hits mostly inhibitors. S. pombe RE007 Vpr strain, BacTiter-Glo ATP luminescence, 24 h. 360,000 tested, 0.21% active; active = well fitted falling curve with a large enough effect; inconclusive = small, poorly fitted or top-dose-only effect; inactive = no such curve, though single readings can be large or run the other way; note: nearly all actives have a fitted effect of over 50% in size
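Fission yeast RE007 carrying one integrated HIV-1 vpr copy, seeded at OD 0.01 in PMG+AL medium with 23 nL pinned compound. Grown 24 h at 30 degrees; viability read by BacTiter-Glo luminescence after 5 min.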
Of the large screens only hits and unclear results are named; the others gave an inactive call. Unless noted, calls come from the whole dose curve; as a rule, active = well fitted curve in the direction sought with a large enough effect; inconclusive = small, poorly fitted or top-dose-only effect, or another doubt; inactive = no such curve, though single readings can be large; an effect the other way counts as inactive or inconclusive.

O=c1cc(C(F)(F)F)[nH]c2c(C(F)(F)F)cccc12	FMDV antiviral inconclusive (no result: HCMV antiviral)
CC(C)COCc1ccc(O)c2ncccc12	FBPA Giardia inh inconclusive, HCMV antiviral inconclusive, Sm TGR inh 16µM, RE007 growth inh inconclusive
COCc1ccc([C@@H]2C[C@H]3CN(Cc4ccccc4C)C(=O)[C@]34CCCN24)o1	none
Cc1ccc(NC(=S)NNC(=O)c2c(Cl)c(C)nn2C)cc1	HCMV antiviral -73
COc1ccc(N2CCN(S(=O)(=O)c3c(C)nc4sc(C)cn4c3=O)CC2)cc1	none (no result: FBPA Giardia inh, RE007 growth inh)
Oc1ccccc1-[n+]1c(-c2ccccc2)cc(-c2ccccc2)cc1-c1ccccc1	HCMV antiviral -84, FMDV antiviral 28µM (no result: FBPA Giardia inh)
N=c1c[n+](CC23CC4CC(CC(C4)C2)C3)[n-]o1	HCMV antiviral -75
COc1cc(OC)cc(C(=O)Nc2ccc3oc(-c4ccc(Cl)cc4)nc3c2)c1	none (no result: FBPA Giardia inh, RE007 growth inh)
O=C(c1ccccc1F)N1CC(=O)N2[C@@H](CO)[C@H](c3ccc(Br)cc3)[C@@H]2C1	none (no result: Tb PYK inh, FBPA Giardia inh, FMDV antiviral, Sm TGR inh, RE007 growth inh)
O=C(NC(=S)NNS(=O)(=O)c1ccccc1)c1ccccc1[N+](=O)[O-]	Sm TGR inh 28µM
CCc1ccc(CNC(=O)Cn2nc(C)c3nn(-c4ccc(Cl)cc4)c(C)c3c2=O)cc1	none (no result: FBPA Giardia inh, RE007 growth inh)
CCN1C(=O)[C@H]2[C@@H](c3ccc(-c4ccc(Cl)c(Cl)c4)c(OC)c3)N[C@@](C)(C(=O)OC)[C@H]2C1=O	FMDV antiviral inconclusive, Sm TGR inh 40µM (no result: FBPA Giardia inh)
COC(=O)CN1CC(=O)c2ccccc2S1(=O)=O	none (no result: Tb PYK inh, HCMV antiviral, FMDV antiviral, Sm TGR inh, RE007 growth inh)
CCOC(=O)c1ccc(N2C(=O)c3n[nH]c(C)c3C2c2ccco2)cc1 (stereo not given)	none
CN1C(=O)C2C[C@@]3(Br)c4ccccc4N(OOSc4ccccc4)[C@H]3N2C(=O)[C@@H]1Cc1ccccc1 (stereo not given in full)	HCMV antiviral -71 (no result: FBPA Giardia inh, Sm TGR inh)
O=C1NCCN2CCCC12 (stereo not given)	Sm TGR inh 25µM
CC(C)C[C@H]1CN([C@@H](CC(C)C)CN2CCCC2CN2C(=S)NC[C@@H]2Cc2ccc(O)cc2)C(=S)N1CC1CCCCCC1 (stereo not given in full)	HCMV antiviral -70, FMDV antiviral inconclusive (no result: FBPA Giardia inh, Sm TGR inh)
FC(F)(F)c1cc(-c2ccco2)nc(NCc2cccs2)n1	Sm TGR inh 20µM
CCOC(=O)C1(CC)NC(c2ccco2)C2C(=O)N(c3ccc(C)cc3)C(=O)C21 (stereo not given)	Sm TGR inh 45µM
COc1ccc(CNC(=O)CCc2c(C)nn(-c3ccc(N4CCCCC4)nn3)c2C)c(OC)c1	none (no result: FBPA Giardia inh, RE007 growth inh)
COc1cc(/C=C2\SC(N)=NC2=O)ccc1O	HCMV antiviral -75
COc1ccc(-c2nc(-c3ccccc3)nc3ccccc23)cc1	none (no result: Tb PYK inh, FBPA Giardia inh, FMDV antiviral, Sm TGR inh, RE007 growth inh)
Cc1ccc(-c2cc(C(=O)N/N=C/c3c(C)nn(-c4ccccc4)c3C)n[nH]2)s1	HCMV antiviral -92, FMDV antiviral inconclusive
COc1cc(=O)n2c(c1C(=O)NC(C)c1ccco1)CCN(C(=O)c1ccc3c(c1)OCCO3)CC2 (stereo not given)	none (no result: Tb PYK inh, FBPA Giardia inh, HCMV antiviral, Sm TGR inh, RE007 growth inh)
COc1ccc(Cn2nnnc2C(c2ccccc2Cl)N2CCN(C)CC2)cc1 (stereo not given)	HCMV antiviral -63
O=S(=O)(NCCOC12CC3CC(CC(C3)C1)C2)c1cccc2nsnc12	none
O=C(Cc1nc2ccccc2[nH]1)N1CCC(n2c(C3CCC3)nc3cccnc32)CC1	none (no result: Tb PYK inh, FBPA Giardia inh, HCMV antiviral, Sm TGR inh, RE007 growth inh)
C=C(C)Cn1c(N2CCN(c3ccc(OC)cc3)CC2)nc2c1c(=O)n(C)c(=O)n2C	HCMV antiviral inconclusive, FMDV antiviral 28µM
FC(F)(F)c1cc(-c2ccco2)nc(NCc2ccco2)n1	Sm TGR inh inconclusive
Cc1cc(OCCCSc2nc(-c3ccc(C(C)(C)C)cc3)nc3cc(=O)[nH]n23)ccc1Cl	HCMV antiviral -64 (no result: FBPA Giardia inh, RE007 growth inh)
Cc1nnsc1C(=O)NNc1ccc(C(C)(C)C)cc1	Sm TGR inh 35µM
Cc1ccc(C)c(NC(=O)c2nc(S(C)(=O)=O)ncc2N(Cc2ccc(C(C)(C)C)cc2)Cc2ccco2)c1	Sm TGR inh inconclusive (no result: FBPA Giardia inh, RE007 growth inh)
CC1(C)NC(=O)[C@H]2CCCN21	none (no result: FBPA Giardia inh, Sm TGR inh)
COc1cc(/C=C2/CC/C(=C/c3ccc(O)c(OC)c3)C2=O)ccc1O	Sm TGR inh 45µM
Nc1ccccc1C(=O)NCCCN1CCOCC1	HCMV antiviral -105
CCOC(=O)c1c(C)[nH]c(C)c1S(=O)(=O)N(C)CC(=O)Nc1cc(Cl)ccc1C	none (no result: FBPA Giardia inh, RE007 growth inh)
